Most compounds without a hit are left out; they make up all but 2.2% or so of the library.
KLF5 inhibitor – kruppel-like factor 5 inhibition. DLD-1 KLF5 promoter-luciferase reporter, luminescence. inhibition, % at 5 µM. AID 1700. actives 0.23% (n = 290,000);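 active = inhibition above a per-plate limit of that plate's mean compound inhibition plus 3 SD, cut at about 60% in these data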;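 also: 0% = DMSO wells and 100% = LY294002 at 200 µM; higher means less KLF5 promoter-driven luciferase light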
APP transl inh – APP translation inhibition. SH-SY5Y APP 5'UTR-luciferase reporter, luminescence. actives 0.82% (n = 190,000). inhibition, % at 2 µM;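 active = inhibition above a set limit, derived from the sample mean plus 3 SD, cut at about 45% in these data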
IEC-6 cytotox – counter-screen for KLF5 inhibitors: cytotoxicity in IEC-6 cells | IEC-6 cytotoxicity, luminescence viability | inhibition, % at 5 µM | actives 0.78% (n = 290,000); in the data active = inhibition above about 22%;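 also: 0% = plate median of test compound wells and 100% = cytotoxic reference compound wells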
aSyn 5UTR inh – MLPCN primary screen, SNCA 5' untranslated region | alpha-synuclein 5'UTR reporter, inhibitor activity | inhibition, % (tested at 7.5 µM) | actives 0.82% (n = 300,000); in the data active = inhibition above about 60%;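 also: H4 neuroglioblastoma cells stably carrying SNCA 5'UTR luciferase fusion; 0% = DMSO wells and 100% = positive control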
Ba/F3 V617F tox – loss of viability in JAK2V617F-driven Ba/F3 cells; Ba/F3 EpoR-JAK2V617F viability, ATP luminescence; actives 1.1% (n = 220,000); inhibition, % at 5.6 µM;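 active = inhibition above the campaign mean plus 3 SD over all tested compounds, cut at about 24% in these data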;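 also: cytokine-independent growth of Ba/F3 cells driven by EpoR plus mutant JAK2; 0% = DMSO-treated cells and 100% = JAK inhibitor I control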
BaF3 parental – counter-screen for JAK2V617F inhibitors: parental Ba/F3 viability inhibitors | CellTiter-Glo ATP luminescence | inhibition, % at 5.6 µM | actives 1.1% (n = 220,000);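 active = inhibition above a per-campaign cutoff, the mean inhibition of all tested compounds plus 3 SD, cut at about 27% in these data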;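 also: 0% = DMSO wells and 100% = JAK Inhibitor I control wells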
* marks the source's active call; other numbers are inactive results; . = no result given.

SMILES	KLF5 inhibitor	APP transl inh	IEC-6 cytotox	aSyn 5UTR inh	Ba/F3 V617F tox	BaF3 parental
Fc1ccc(F)c(CNc2ncnc3cc(Cl)ccc23)c1	4	.	10	24	.	.
N#CC1=C(N)Oc2cc3ccccc3cc2C1c1cccs1 (configuration not stated)	-2	-18	7	-21	-1	4
COc1ccc(Cl)cc1S(=O)(=O)N1CCN=C1Cc1ccccc1	-23	.	-4	21	.	.
O=Cc1s/c(=N\S(=O)(=O)c2ccccc2)n(CCCCl)c1Cl	-40	95*	-2	70*	22	0
CCCCN(CC)S(=O)(=O)c1ccc(C(=O)Nc2nnc(CSC)o2)cc1	46	-12	46*	8	-1	42*
CCC(=O)c1c(NC)cc(C)oc1=O	-21	4	0	9	-1	-1
CCOC(=O)c1sc(Nc2nc(C)cc(C)n2)nc1C	24	.	2	84*	6	-1
O=C(NCCCCCCNC(=O)N1CCCCCC1)N1CCCCCC1	-20	-7	14	-25	50*	55*
CCN(C(=O)COC(=O)c1oc2ccc(OC)cc2c1C)C1CCCCC1	.	.	.	-5	.	.
CC1C/C(=C/c2ccccn2)C(=O)/C(=C/c2ccccn2)C1 (configuration not stated)	-16	98*	3	89*	52*	73*
Cc1ccc(-c2c[n+]3c(n2-c2ccccc2)CCC3)cc1	9	.	22	-2	82*	65*
CCCCNc1nc2sc3c(c2c(=O)n1-c1cccc(Cl)c1)CCN(C)C3	-19	.	-3	.	80*	68*
CCOC(=O)c1cnc2c(OC)cccc2c1N1CCN(c2ccccc2OC)CC1	-16	-3	0	62*	7	6
COn1c(=O)c(-c2cccs2)[n+]([O-])c2ccccc21	15	8	9	-18	4	3
CCOc1ccc(N/C(N)=N/c2nc(CSc3nnc(C)s3)cc(=O)[nH]2)cc1	6	.	12	84*	3	-4
CCOC(=O)c1c(CNc2ccncc2)n(C)c2cc(Br)c(O)cc12	-16	24	-4	-62	38*	41*
CC(=O)/C=C/n1c(=S)oc2ccccc21	-45	87*	6	-30	16	5
CCc1ccc(CC2S/C(=C(\C#N)C(C)=O)NC2=O)cc1 (configuration not stated)	-6	6	70*	20	-4	0
COc1ccc(-c2nnc3ccc(SCC(=O)Nc4cc(C)on4)nn23)cc1	-8	-11	1	.	5	15
Cc1ccc(C)c(NS(=O)(=O)c2ccc3c(c2)NC(=O)CO3)c1	-15	.	5	-23	.	.
COCCNS(=O)(=O)c1ccc(-c2ccc(Cl)cc2)cc1	-24	-5	-5	-8	-2	8
CC(C)=CC(=O)Nc1c(C)cc(C)cc1Cl	-27	-8	6	-9	3	3
Cc1cccc2sc(NNC(=O)c3ccc(S(=O)(=O)N4CCc5ccccc5C4)cc3)nc12	25	20	3	67*	-1	6
NC1=NC(c2ccccc2)N=C(Nc2ccccc2)N1 (configuration not stated)	-19	.	6	-12	20	68*
O=S(=O)(Nc1ccc(C(F)(F)F)cc1)c1cccs1	7	.	3	4	.	.
SMILES	KLF5 inhibitor	APP transl inh	IEC-6 cytotox	aSyn 5UTR inh	Ba/F3 V617F tox	BaF3 parental
CCc1nn(C(C)C(=O)N2CC(C)CC(C)C2)c(=O)c2cc3occc3n12 (configuration not stated)	12	.	1	10	.	.
CCCCN(CC)C(=O)CN1C(=O)c2ccccc2C1=O	-7	-8	-2	17	0	3
CCCCN(CCCC)S(=O)(=O)c1ccc(C(=O)Nc2nnc(CSC)o2)cc1	-33	0	-3	50	-2	4
Fc1ccccc1Cn1c2[n+](c3ccc(C(F)(F)F)cc31)CCCCC2	-20	-20	1	0	15	33*
CC1CCCCN1S(=O)(=O)c1ccc(C(=O)Nc2nnc(-c3ccccc3Cl)o2)cc1 (configuration not stated)	-19	16	0	48	2	5
Cc1ccc2nc(C)c(C(=O)NN=C3CCN(C)CC3)n2c1	38	68*	19	24	9	7
OC(COc1ccccc1)CN1CCCCCC1 (configuration not stated)	5	-13	11	-7	0	81*
Cc1ccccc1Cn1nnc(C(=O)Nc2cccc(C)c2C)c1N	7	13	7	25	26*	32*
COc1ccc(C(C)=O)cc1COC(=O)c1ccc(N)c([N+](=O)[O-])c1	2	6	31*	18	-4	-3
CCC1(c2ccccc2)NC(=O)N(CC(=O)Nc2nnc(C3CC3)s2)C1=O (configuration not stated)	-5	.	11	13	.	.
CC(C)C(=O)N1CCc2cc(-c3csc(N)n3)ccc21	-13	-10	-4	-49	3	6
CCOc1ccccc1-n1c(SCC(=O)Nc2ccc(CC)cc2)nc2n[nH]c(C)c2c1=N	-8	-8	7	84*	2	1
Nc1ccc(-c2cnc(-c3ccc(N)cc3)nc2)cc1	-59	-126	6	-34	9	12
CN(C)CCCNC(=O)c1cc2c3ccccc3n(C)c2s1	14	9	5	-10	-1	2
COC(=O)c1ccc2c(c1)C(C)(C)C(/C=C/c1ccccc1O)=[N+]2C	-39	-12	-2	118*	3	14
CCc1nnc(NC(=O)CSc2nnc3c(n2)[nH]c2ccccc23)s1	-28	-4	0	-9	-1	2
Cc1cccn2cc(COc3cccc([N+](=O)[O-])c3)nc12	-36	-22	2	-65	6	10
COc1ccc(OC)c(NC(=O)c2nnn(CCc3ccccc3)c2N)c1	-30	-31	-2	4	-4	-1
CC(C)OCCCNC(=O)NC12CC3CC(CC(C3)C1)C2	-13	3	3	-43	0	2
CC(C)c1ccc(S(=O)(=O)/N=C2/C=C(Sc3ncn[nH]3)C(=O)c3ccccc32)cc1	13	34	39*	.	54*	74*
CC1(C)CC2(CCO1)OC(=O)CC2C(=O)Nc1ccccc1Cl (configuration not stated)	2	7	-2	-28	3	90*
O=C(/C=C/c1cccc(F)c1)NNC(=O)c1ccncc1	.	.	.	23	.	.
OC(CNc1ccccc1)COc1ccc(OCC(O)CNc2ccccc2)cc1 (configuration not stated)	13	-7	16	-3	24*	34*
O=C(Nc1ccc2c(c1)C(=O)NC2=O)c1ccc(S(=O)(=O)N2CCCC2)cc1	-42	-4	-8	-16	0	8
COc1ccc(N/C=C/C(=O)C(C)(C)C)cc1	-8	0	-2	-18	3	9
O=c1c(Cl)nc2cc(Cl)ccc2n1CCNc1ncc(C(F)(F)F)cc1Cl	-33	-6	-5	110*	0	8
